High-throughput results (PubChem BioAssay)
Only some compounds are listed: those with a hit (about 3.6% of all), similar ones and a draw of the others.
BoNT-A LC inh2 = inhibitors of Botulinum neurotoxin A light chain protease | 360,000 compounds, 0.17% hits | inhibition, % at 10 µM | multiplex microsphere protease substrate cleavage, flow cytometry
Anthrax LF prot = inhibitors of Bacillus anthracis lethal factor protease. 360,000 compounds, 0.12% hits. multiplex microsphere protease cleavage assay, LF. P15917. inhibition, % at 10 µM. AID 588501
MazF activator = MazEF (E. coli) toxin RNase activation; P0AE70; FAM/BHQ RNA-DNA oligo cleavage fluorescence, 5 h; activation, % at 20 µM; 350,000 compounds, 0.32% hits; in the data active = activation above about 50%
Target sequence (P0AE70 whole entry, looked up): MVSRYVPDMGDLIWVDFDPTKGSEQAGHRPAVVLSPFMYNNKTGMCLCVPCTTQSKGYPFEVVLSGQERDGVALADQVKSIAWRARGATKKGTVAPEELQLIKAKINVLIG
Bead autofluor = compound fluorescence in toxin protease inhibitor counterscreen | fluorescence intensity (concentration not given with the values) | compound autofluorescence counterscreen, microsphere flow cytometry; stronger effect = higher value | 360,000 compounds, 3.1% hits; in the data active = fluorescence intensity above about 16000; inconclusive = no clear call, values can overlap the other calls
BoNT-F LC inh = inhibitors of Botulinum neurotoxin F light chain protease | 360,000 compounds, 0.22% hits | inhibition, % at 10 µM | Multiplex microsphere protease cleavage assay, flow cytometry; in the data active = inhibition above about 35%, passing the limit was not always enough; inconclusive = no clear call, values can overlap the other calls
Numbers stand for hits; . = inactive; ? = inconclusive; / = no result given. Cut-off read from the data, not from the text of the source, unless noted: active = inhibition above about 30%; inconclusive = no clear call, values can overlap the other calls; inactive = below that.

SMILES	BoNT-A LC inh2	Anthrax LF prot	MazF activator	Bead autofluor	BoNT-F LC inh
COc1ccc(NC(=O)c2ccc(-n3cccn3)nc2)c(OC)c1	.	.	.	22774	.
CSc1nc(COC(=O)NC(C)C)c(COC(=O)NC(C)C)n1Cc1ccccc1	.	.	/	.	.
CC(C)C(=O)N[C@@H]1c2ccccc2CC[C@H]1OCc1ccccc1	.	.	.	.	.
CC(C)CNS(=O)(=O)c1ccc(Br)cc1N1CCC[C@@H]1CO	.	.	.	.	.
Cc1sc(NC(=O)c2ccco2)c(CN2CCCCC2)c1C	.	.	.	.	.
Cn1c(Cc2cccs2)nnc1SCC(=O)N1CCCc2ccccc21	.	.	.	.	.
CCC(=O)NC(=S)Nc1ccc(NC(=O)COc2ccc([N+](=O)[O-])cc2)cc1	.	.	.	.	.
COc1ccc(C(=O)N2CCN(S(=O)(=O)c3ccc(C)cc3)CC2)cc1S(=O)(=O)N1CCOCC1	.	.	.	.	.
O=C1CC(NCc2ccccc2)C(=O)N1c1ccc(F)cc1 (stereo not given)	.	.	.	.	.
COc1cccc(-c2cc(C(F)(F)F)nc(-n3cncn3)n2)c1	?	.	.	25001	.
COc1ccccc1Cc1c(-c2ccc(C#N)cc2)nc2ccc(C)cn12	.	.	/	.	.
CC(=O)NCCn1c(SCC(=O)NCC2CCCO2)nc2ccccc2c1=O (stereo not given)	.	.	.	22103	.
Cc1cccc(C(=O)OCC(=O)NCCN2C(=O)CSC2=O)c1[N+](=O)[O-]	.	.	.	.	.
Nc1ncnc2nc(SCC(=O)N3CCN(c4ccccc4)CC3)[nH]c12	?	.	.	17350	.
COc1cccc(/C=N/n2c(CO)nc3ccccc32)c1OC	?	.	.	21345	.
O=c1[nH]c(SCc2ccccc2Cl)nc2c1CCCC2	.	.	.	20115	.
COc1ccccc1NC(=O)CCNC(=O)C1CCN(S(=O)(=O)c2ccccc2)CC1	.	.	.	.	.
Cc1ccccc1C(O)c1ccncc1 (stereo not given)	.	.	.	19164	.
CCN(CC(=O)Nc1c(F)cccc1F)C(=O)C1Cc2ccccc2CN1S(=O)(=O)CC (stereo not given)	.	.	.	16229	.
O=C(Nc1ccc(F)cc1)/C(=C1/CCCCCN1)[N+](=O)[O-]	.	.	.	.	.
CCC(C)[C@H]1CNC(=O)C(=O)N1CCc1cccc(F)c1 (stereo not given in full)	.	.	/	.	.
O=C(COc1ccccc1Cl)NC(=S)Nc1ccccc1N1CCCC1	.	.	.	.	.
Cn1c(=O)c2c(ncn2CCN(CCO)Cc2ccccc2)n(C)c1=O	.	.	.	20125	.
Cc1ncsc1C(=O)Nc1nc2c(s1)CC(C)CC2 (stereo not given)	.	.	.	16464	.
CCNS(=O)(=O)c1ccc(Br)c(OC)c1	.	.	.	20265	.
SMILES	BoNT-A LC inh2	Anthrax LF prot	MazF activator	Bead autofluor	BoNT-F LC inh
CC(C(=O)Nc1nc2ccccc2s1)n1cc([N+](=O)[O-])cn1 (stereo not given)	.	.	.	.	.
COc1cc(NS(=O)(=O)c2ccc(NC(=O)c3ccc(C)o3)cc2)nc(OC)n1	?	.	.	16150	.
CCOC(=O)C1=CN(Cc2cccc(F)c2)S(=O)(=O)N(CC)C1c1ccc(C(F)(F)F)cc1 (stereo not given)	.	.	.	.	.
COc1cc(C2c3c(c(C)c(C)oc3=O)Oc3c(C)c(C)oc(=O)c32)ccc1OS(=O)(=O)c1ccc(C)cc1	.	.	.	.	.
CCOC(=O)c1[nH]c2ccc(C)cc2c1N	.	.	.	22785	.
C=CCNCCCCOc1c(Cl)cc(C)cc1Br	/	/	.	/	/
COCCNC(=S)N1CCC2CC1c1c(Cl)cccc12 (stereo not given)	.	.	.	.	.
Cn1cnnc1SC1CCCCC1NS(=O)(=O)c1ccccc1 (stereo not given)	.	.	.	23278	.
CCc1[nH]c(=O)c(C#N)c2c1CSC(C)(C)C2	?	.	.	23170	.
CSc1ccccc1NC(=O)CN(C)C(=O)c1ccc2c(c1)OCCO2	.	.	.	.	.
CCOc1ccc(Nc2oc(-c3cccc(Cl)c3)nc2C#N)cc1	?	.	.	23170	.
Cc1ccc(NC(=O)NC2CCCCCCC2)cc1C	.	.	.	.	.
Cn1c(=O)c2[nH]c(-c3ccccc3Cl)c(O)c2n(C)c1=O	.	.	909	.	.
Cc1cccc(N2C(=O)c3cccc4c(N(C)CCO)ccc(c34)C2=O)c1	.	.	78.0	.	.
Cc1ccc(-c2nnn(Cc3nc(N)nc(N4CCOCC4)n3)n2)cc1	.	.	.	23278	.
Cc1ccc(S(=O)(=O)Cc2ccc(C(=O)NCCCN3CCCC3=O)o2)cc1	.	.	.	20958	.
c1cncc(Nc2nc(-c3ccncc3)cs2)c1	.	.	.	18714	.
CCOc1ncccc1C(=O)OCC(=O)Nc1cc(C)ccc1C	.	.	.	23113	.
O=C1c2ccccc2C(c2nnnn2Cc2ccccc2)N1Cc1cccnc1 (stereo not given)	.	.	/	.	.
Cc1ccc(C(=O)Oc2coc(CSc3nnc(NC(=O)C4CC4)s3)cc2=O)cc1	30.0	.	.	.	.
CCOc1cc(S(=O)(=O)NC2CCCCC2)ccc1F	.	.	.	22695	.
C/C(=N/NC(=O)COc1cc(C)ccc1C(C)C)C(=O)O	.	.	.	.	.
O=C(Cn1c(=O)n(CC(=O)N2CCCCC2)c(=O)c2sccc21)NCc1ccccc1	.	.	.	.	.
CC(=O)Nc1cccc(C(=O)OC(C(=O)c2ccc(C)cc2)c2ccccc2)c1 (stereo not given)	.	.	.	?	.
Cc1nonc1NC(=O)CSc1nc(C2CCCCC2)nc2ccccc12	.	.	.	.	.
SMILES	BoNT-A LC inh2	Anthrax LF prot	MazF activator	Bead autofluor	BoNT-F LC inh
O=C(/C=C/c1ccc(-c2ccccc2[N+](=O)[O-])o1)c1ccc(Br)cc1	?	.	.	21485	.
Cc1ccc(S(=O)(=O)N2CCCCC2C(=O)O)cc1 (stereo not given)	.	.	.	.	.
CCOc1ccc(C(=O)N/N=C/c2ccccc2[N+](=O)[O-])cc1	.	.	.	.	.
Clc1ccc(OCCCc2nc(-c3ccncc3)no2)c(Cl)c1	.	.	.	.	.
Cc1nnc(SCC(=O)N2CCCc3ccccc32)[nH]c1=O	.	.	.	16177	.
COC(=O)CSc1nnc(CNC(=O)c2ccc(S(=O)(=O)N(C)C)cc2)n1C	.	.	.	.	.
CCOC(=O)c1c(C)c(C(=O)Nc2ccc3c(c2)OCCO3)c(C)n1C	?	.	.	23007	.
Cc1cc(C(=O)NCc2cccs2)c(C)o1	.	.	.	19810	.
C=Cc1ccc(Cn2nc(-c3ccc(C)cc3)ccc2=O)cc1	.	.	.	.	.
CC1=C(C(=O)Nc2ccccn2)C(c2ccc(Cl)cc2)NC(=S)N1 (stereo not given)	.	.	.	.	.
Cc1ccccc1NC(=O)c1ccc2c(c1)C(=O)N(CCC(C)C)C2=O	.	.	.	.	.
O=S1(=O)CC(N2CCCC2)CN1Cc1cn(Cc2cccc(Cl)c2)nn1 (stereo not given)	.	.	/	.	.
CC1=CC(C)(C)N(C(=O)c2ccccc2)c2ccccc21	.	.	.	23091	.
